SRC3 inh – inhibits human SRC3 coactivator. inhibition, % at 3.6 µM. 0.17% of 360,000 active. HEK293 GAL4-SRC3 luciferase reporter, luminescence;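 active = inhibition above a per-campaign cutoff, the mean of all compounds plus 3 SD, cut at about 60% in these data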;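 note: 0% = DMSO-treated cells and 100% = gossypol-treated cells at 36 µM; higher means less SRC3-driven luciferase light from the GAL4 reporter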
COUP-TFII inh – inhibitors of human COUP-TFII (NR2F2); 0.7% of 370,000 active; inhibition, % at 8.6 µM; P24468; HEK293T NGFI-A luciferase reporter, luminescence;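 active = inhibition above a per-plate cutoff, mean inhibition of test wells between control levels plus 3 SD, cut at about 38% in these data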;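 note: cells cotransfected with COUP-TFII expression vector driving the NGFI-A reporter; 0% = median of COUP-TF2 test wells and 100% = reporter-only cells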
SRC2 inh – human SRC2 (NCOA2) inhibition; Q15596; HEK293 GAL4-SRC2 luciferase reporter, luminescence; inhibition, % at 9 µM; 0.17% of 370,000 active; AID 651957;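 active = inhibition above the mean inhibition of all tested compounds plus 3 SD, set per campaign, cut at about 52% in these data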;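 note: 0% = DMSO treated cells and 100% = cells given Gossypol at 36 µM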
Gli-Sufu antag – blocks Gli-Sufu signaling in a luciferase reporter | Sufu-KO-LIGHT fibroblasts, Gli luciferase reporter luminescence | inhibition, % at 5 µM | 0.74% of 340,000 active;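 active = inhibition above about 55%, limit read from the data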;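 note: 0% = DMSO-treated cells and 100% = wells with medium but no cells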
NCOA1 inh – inhibitors of human steroid receptor coactivator 1 (SRC1); HEK293 GAL4-SRC1 luciferase reporter, luminescence; AID 588354; 0.12% of 360,000 active; Q15788; inhibition, % at 3.6 µM;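 active = inhibition above the campaign mean plus 3 SD, with each screening campaign given its own cutoff, cut at about 60% in these data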;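 note: 0% = DMSO treated cells and 100% = gossypol at 36 µM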
LRH-1 inv ag – suppresses constitutive activity of human LRH-1 | O00482 | HEK293T StAR-luciferase reporter, LRH-1 transfected, 24 h | inhibition, % at 3.6 µM | 0.13% of 360,000 active | AID 602396;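 active = inhibition above the mean inhibition of all tested compounds plus 3 SD, cut at about 73% in these data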;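 note: 0% = DMSO wells and 100% = reporter-only cells lacking LRH-1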
Gli antag conf – confirmation of Gli-SUFU pathway antagonists. inhibition, % at 5 µM. shares compounds with Gli-Sufu antag. Sufu-KO-LIGHT cells, Gli luciferase reporter, luminescence. 40% of 2,500 active;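 active = mean inhibition at 5 µM reaching about 45%, limit read from the data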;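 note: plate controls were DMSO-treated cells for no effect and wells lacking cells for full effect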
Gli cytotox – cytotoxicity counter-screen for Gli-SUFU antagonists. 32% of 2,500 active. cytotoxicity, % at 5 µM. AID 651994. Sufu-KO-LIGHT cells cytotoxicity, ATP luminescence. shares compounds with Gli-Sufu antag;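 active = mean cytotoxicity at 5 µM above about 25%, limit read from the data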;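 note: cells exposed to compound overnight for roughly 16 to 18 hours; plate controls were DMSO wells with cells for no effect and medium without cells for full effect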
Wnt3a counter – inhibits Wnt3a reporter, counter-screen for Gli-SUFU antagonists; shares compounds with Gli-Sufu antag; Wnt-LIGHT cells, Wnt3a-driven luciferase reporter, luminescence; inhibition, % at 6.25 µM; 20% of 2,500 active;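 active = mean inhibition above about 25%, limit read from the data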
Active calls of the source: *. Compounds with a hit are over-represented: about 1.2% of the library has one in this group of screens.

`CS(=O)(=O)c1ccc(NC(=O)C2CCCN(C(=O)c3ccc(Cl)cc3)C2)cc1` (stereo not drawn) gave SRC3 inh 13.4, COUP-TFII inh 7.9, SRC2 inh -7.9, Gli-Sufu antag -8.3, NCOA1 inh 9.8 and LRH-1 inv ag 10.4.
For CCOC(=O)C1=C(C(=O)OCC)C2N(Cc3ccc(Br)cc3)c3ccccc3[C@@]23C[C@@H](C(=O)OC)N(S(=O)(=O)c2ccc(C(F)(F)F)cc2)C3=N1 (stereo partly drawn) the results were COUP-TFII inh 37.2 and SRC2 inh -12.9.
Screening CCOC(=O)c1c(NC=O)sc2c1CCC2 returned SRC3 inh 21.5, COUP-TFII inh -14.9, SRC2 inh 15.1, Gli-Sufu antag 69.7*, NCOA1 inh 15.2, LRH-1 inv ag 10.2, Gli antag conf 11.9, Gli cytotox -3.9 and Wnt3a counter 20.7.
`Cc1ccc(S(=O)(=O)N2CCN(C(=O)c3ccc(S(=O)(=O)N4CCCC4)cc3)CC2)cc1` gave SRC3 inh 2.2, COUP-TFII inh 5.0, SRC2 inh 17.1, Gli-Sufu antag 57.2*, NCOA1 inh 26.7, LRH-1 inv ag 1.6, Gli antag conf 42.7, Gli cytotox 22.5 and Wnt3a counter -13.4.
COc1ccc2[nH]c3c(N4CC(C)OC(C)C4)ncnc3c2c1 (stereo not drawn) was read as COUP-TFII inh -14.3, SRC2 inh 11.7 and Gli-Sufu antag 33.2.
For Clc1cccc(C[n+]2cc(-c3ccccc3)n3c2CCC3)c1 the results were SRC3 inh -5.2, COUP-TFII inh -2.1, SRC2 inh -8.4, Gli-Sufu antag 47.8, NCOA1 inh 14.8 and LRH-1 inv ag -4.8.
`COC(=O)Oc1ccc(/C=C/C(=O)OC(C)C)cc1OC(=O)OC` gave SRC3 inh -73.3, COUP-TFII inh -20.5, SRC2 inh -26.7, Gli-Sufu antag 53.3, NCOA1 inh -66.6, LRH-1 inv ag -106.1, Gli antag conf 28.7, Gli cytotox 23.5 and Wnt3a counter -6.0.
For CC1(C)C(c2ccco2)=[N+]([O-])C2(CCCCC2=O)N1O (stereo not drawn) the results were SRC3 inh 6.1, COUP-TFII inh 9.6, SRC2 inh 14.4, Gli-Sufu antag 1.5, NCOA1 inh 14.9 and LRH-1 inv ag -1.4.
Screening O=C(c1ccccc1OCc1ccccc1)N(Cc1ccccn1)CC1CCCO1 (stereo not drawn) returned COUP-TFII inh -15.4 and SRC2 inh 13.7.
O=C(NCCc1ccccc1)OCc1cn(Cc2cc(F)cc(F)c2)nn1 was read as COUP-TFII inh 9.2 and SRC2 inh 1.9.
`O=C(CCc1nc2ccccc2c(=O)[nH]1)OCc1ccc(-c2ccccc2)cc1` gave SRC3 inh -1.2, COUP-TFII inh -9.4, SRC2 inh -6.5, Gli-Sufu antag 96.5*, NCOA1 inh -10.9, LRH-1 inv ag 5.9, Gli antag conf 20.9, Gli cytotox 4.2 and Wnt3a counter -36.1.
COc1ccc(C2=Nn3c(nnc3-c3ccccc3OC)SC2)cc1OCC1CC1 was read as SRC3 inh -0.7, COUP-TFII inh -94.5, SRC2 inh 21.5, Gli-Sufu antag 64.9*, NCOA1 inh -1.7, LRH-1 inv ag 59.7, Gli antag conf 59.5*, Gli cytotox 64.7* and Wnt3a counter -104.8.
For Cc1ccc(N(CC(=O)NCc2ccc(F)cc2)S(=O)(=O)c2c(C)n[nH]c2C)cc1 the results were SRC3 inh -19.3, COUP-TFII inh -8.2, SRC2 inh -20.3, Gli-Sufu antag 73.2*, NCOA1 inh -3.6, LRH-1 inv ag -24.7, Gli antag conf 14.0, Gli cytotox 7.3 and Wnt3a counter -48.9.
Cc1ccc2nc(NC(=O)C3CCN(c4ncnc5sc(C)c(C)c45)CC3)sc2c1 was read as SRC3 inh 3.4, Gli-Sufu antag -9.0, NCOA1 inh -4.4 and LRH-1 inv ag -12.7.
C[C@H]1CN(C(=O)OC(C)(C)C)CCN1c1ccc(N2CC[C@@H](O)C2)c(C#N)c1 was read as COUP-TFII inh -17.3 and SRC2 inh -37.1.
Screening CC(C)(C)c1ccc(C(=O)NC(=S)Nc2ccc(N3CCOCC3)cc2)cc1 returned SRC3 inh 11.0, COUP-TFII inh 21.8, SRC2 inh -17.1, Gli-Sufu antag 59.7*, NCOA1 inh -16.6, LRH-1 inv ag -16.1, Gli antag conf 51.8*, Gli cytotox 23.2 and Wnt3a counter -72.5.
Nc1ccc(C(=O)N/N=C\c2cc(N=Nc3cccc4ccccc34)ccc2O)cc1 was read as SRC3 inh 60.9, COUP-TFII inh 2.0, SRC2 inh 23.8, Gli-Sufu antag 66.6*, NCOA1 inh 46.2, LRH-1 inv ag 17.1, Gli antag conf 65.5*, Gli cytotox 40.5* and Wnt3a counter 58.7*.
`COC(=O)c1ccc(C(=O)N2CCCC(Nc3ccc(C(C)C)cc3)C2)cc1` (stereo not drawn) gave SRC3 inh -17.8, COUP-TFII inh -0.2, SRC2 inh 1.9, Gli-Sufu antag -3.8, NCOA1 inh -2.3 and LRH-1 inv ag -23.5.
Screening CCN1CSC(=S)N(Cc2ccccc2)C1 returned SRC3 inh -13.7, COUP-TFII inh 5.3, SRC2 inh -28.4, Gli-Sufu antag 62.5*, NCOA1 inh -12.1 and LRH-1 inv ag 12.1.
For O=C(CCCCN1CCCCC1)c1ccccc1 the results were SRC3 inh 19.6, COUP-TFII inh 14.5, SRC2 inh -17.9, Gli-Sufu antag 0.2, NCOA1 inh -3.5 and LRH-1 inv ag -3.1.
O=C(N/N=C/c1ccccc1O)c1cccc(C(F)(F)F)c1 was read as SRC3 inh 58.8, COUP-TFII inh -13.2, SRC2 inh 20.4, Gli-Sufu antag 66.1*, NCOA1 inh 38.7, LRH-1 inv ag -8.1, Gli antag conf 61.8*, Gli cytotox 35.7* and Wnt3a counter 57.8*.
Screening CCn1c(C(C)NC(C)=O)nc2ccccc21 (stereo not drawn) returned SRC3 inh 4.3, COUP-TFII inh -9.9, SRC2 inh -35.2, Gli-Sufu antag 0.9, NCOA1 inh -13.2 and LRH-1 inv ag -26.8.
For Cc1ccc(S(=O)(=O)NCC2CCN(C(=O)C(=O)c3cc4ccccc4o3)CC2)cc1 the results were COUP-TFII inh 8.1 and SRC2 inh 11.5.
`CC1CCCC(C)N1CC(O)COC1CCC(C(C)(C)C)CC1` (stereo not drawn) gave SRC3 inh -3.0, COUP-TFII inh -7.3, SRC2 inh 0.4, NCOA1 inh -5.7 and LRH-1 inv ag -15.4.
Cc1ccc(C2N(c3ccccc3)C(=S)N3CCCN23)cc1 (stereo not drawn) was read as SRC3 inh -0.1, COUP-TFII inh -14.8, SRC2 inh -5.8, Gli-Sufu antag 98.9*, NCOA1 inh 1.7, LRH-1 inv ag -10.7, Gli antag conf 13.9, Gli cytotox 8.7 and Wnt3a counter 2.1.
Screening COCc1[nH]nc2c1C(c1cccc(C(F)(F)F)c1)NC2=O (stereo not drawn) returned COUP-TFII inh -14.5 and SRC2 inh 7.6.

Screening results as filed in PubChem BioAssay.
